In all, about 35,000 sequences were measured (“fluorescence intensity (a.u.)”: median about 10,000, highest 2% from about 52,000 on). Many of the other results were omitted from the sample, so the highest values are more common in it than they were.

The assay addresses T1, OsWOX13 (Oryza sativa, UniProt Q5QMM3 1-267).
T1 sequence: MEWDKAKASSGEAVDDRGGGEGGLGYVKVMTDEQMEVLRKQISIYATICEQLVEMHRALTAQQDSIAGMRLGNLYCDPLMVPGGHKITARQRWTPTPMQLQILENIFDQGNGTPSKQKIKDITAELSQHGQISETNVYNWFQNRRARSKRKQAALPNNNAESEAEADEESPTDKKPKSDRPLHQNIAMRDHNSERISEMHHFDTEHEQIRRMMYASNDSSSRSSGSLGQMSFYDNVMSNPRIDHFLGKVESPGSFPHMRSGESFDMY
Kind of assay: protein-binding microarray (RPBM); PBS, 2% BSA, 51.3 ng/ul salmon testes DNA, 50 uM zinc acetate, 200 nM TF, 25 C, 1 h; high values mean tight binding. As to conditions: protein: recombinant; tags: N-terminal polyhistidine and DsRed monomer fusion (pET32a); label: CyDye5-dUTP incorporated in the synthesized complementary strand; 3' TTTTT single-stranded linker to array surface; dsDNA, one strand shown. A digest of the protocol:
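Ni–NTA purification followed expression in E. coli BL21-CodonPlus of transcription factors fused N-terminally to a polyhistidine tag and DsRed. At 200 nM in PBS with 2% BSA, salmon testes DNA and 50 µM zinc acetate, the protein was incubated for 1 h at 25 °C with a custom Agilent array that had been primer-extended with Cy5-dUTP and blocked with 2% BSA. After washing, the array was read on an Axon 4000B scanner. The binding signal is per-feature fluorescence intensity in arbitrary units.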
As for “ACTAATGATGGATTAATTAGGCTTAATATATTCATCTCGCCGGAGTCACCTAGTGCAG”, the binding signal was 58100 fluorescence intensity (a.u.). To “ATTGCGTGCTTGATTAATTAGTTTCTACCAACAATTTCTCCGGAGTCACCTAGTGCAG” belongs 8110 fluorescence intensity (a.u.); to “GTGATTAATTAATTATTAATTAATCGCTAATCAGGATAATCGGAGTCACCTAGTGCAG”, 65500 fluorescence intensity (a.u.); to “GTATTAATCACATTTCATTTCAACTTTTGATTCTGATATGCGGAGTCACCTAGTGCAG”, 5200 fluorescence intensity (a.u.). To “ACATTAACAAACTCTATCTTAACATTTAGATGCAAGAGCCCGGAGTCACCTAGTGCAG” belongs 3790 fluorescence intensity (a.u.). Take “GTTTGTGATTAATCTGATTTCGTACTATTAACGTGCAACTCGGAGTCACCTAGTGCAG”: the binding signal was 31300 fluorescence intensity (a.u.). The result for “ATAGATAGATAGATAGATAGATAGATTGATCGATCGATCGCGGAGTCACCTAGTGCAG” reads 55400 fluorescence intensity (a.u.); that for “TCAATTGATTATTACTGCCGCTTACTGTCTCCTCTACTGCCGGAGTCACCTAGTGCAG”, 53300 fluorescence intensity (a.u.).

“ATAATTATTTAAATTATATGCATACACCTAGGTGCCATGGCGGAGTCACCTAGTGCAG”: the binding signal was 38800 fluorescence intensity (a.u.).

Take “ATGGCTGGGTTGATTGATATGGAGTACAAACTAAGTGTAGCGGAGTCACCTAGTGCAG”: the binding signal is 25000 fluorescence intensity (a.u.). With “AGAGATCGATCGATTAATTAGCAACAAGCCAACGACAAGCCGGAGTCACCTAGTGCAG”, the binding signal is 4950 fluorescence intensity (a.u.). To “CCTGCACAATCACTGGCTGATGCATCTGCAATGTCACCAACGGAGTCACCTAGTGCAG” belongs 4350 fluorescence intensity (a.u.); to “ATCTGATTTGATTTGATTTCGTACACCAGTAGCTTCAACCCGGAGTCACCTAGTGCAG”, 59800 fluorescence intensity (a.u.). To “TGAATGATTGCTCTTGTGCTAAGAGAATAGACTTTATCCCCGGAGTCACCTAGTGCAG” belongs 32000 fluorescence intensity (a.u.); to “CCTTAATTAACTAACATTCAGTCAGTTAGTCACCGGATAGCGGAGTCACCTAGTGCAG”, 52600 fluorescence intensity (a.u.); to “GGCTAATTTGGCGAGGTAATACGGTAGTATAGCACGGTTACGGAGTCACCTAGTGCAG”, 10500 fluorescence intensity (a.u.). To “CATGACATACAATTTATCAGATCCAATTTTAGGATTATTCCGGAGTCACCTAGTGCAG” belongs 10900 fluorescence intensity (a.u.); to “TCCTCTCTTAATTAATTATTAGCTCGTGTTAATTGTTAAACGGAGTCACCTAGTGCAG”, 32800 fluorescence intensity (a.u.); to “TACTAAATTGACTATGGACGATTTAGAGCTCGTAGTTGGCCGGAGTCACCTAGTGCAG”, 53600 fluorescence intensity (a.u.).

For “GCCTAATTGCTTAATTAGCAGCCAACGGATTCGATTGATCCGGAGTCACCTAGTGCAG”, the binding signal was 53900 fluorescence intensity (a.u.). In the case of “CCGACCCGTTGGATTGATAAAACCAACTGCTTCCCGCTCCCGGAGTCACCTAGTGCAG”, the binding signal is 6190 fluorescence intensity (a.u.). Consider “TAATAATAATAATAATAATAATAATAATAACACATCGCACCGGAGTCACCTAGTGCAG”, for which the binding signal is 4120 fluorescence intensity (a.u.). To “ATGTTCCTATCAGTTGCTAATTATTAGTGTGACATCAATCCGGAGTCACCTAGTGCAG” belongs 16300 fluorescence intensity (a.u.); to “CATTAAGAGTGATTGAATCTTGTTCTAAACATTAACTTTTCGGAGTCACCTAGTGCAG”, 26300 fluorescence intensity (a.u.). To “ACTGTAATTTTAATTATATTATTGTTACACTATAATTGCACGGAGTCACCTAGTGCAG” belongs 41800 fluorescence intensity (a.u.). Consider “CATTGATAGATTGCAAAAGCTAGCTGTCTGGGAGATGGTGCGGAGTCACCTAGTGCAG”, for which the binding signal was 49500 fluorescence intensity (a.u.).

Regarding “ATTTTACAGGGTGATTTGAACATACAGTAATTATGGCCAACGGAGTCACCTAGTGCAG”, the binding signal was 6520 fluorescence intensity (a.u.). To “TATATATATATATATATATATATATATATATATATAGACACGGAGTCACCTAGTGCAG” belongs 7880 fluorescence intensity (a.u.); to “CGTGATTAGAATCCATCTCCGACCGACCGCACATACAAAGCGGAGTCACCTAGTGCAG”, 43300 fluorescence intensity (a.u.); to “AGCAGCATAAATGCAATTAAATTTGTAGCAATCGAACATGCGGAGTCACCTAGTGCAG”, 4680 fluorescence intensity (a.u.). Regarding “AAAATTATGGATTGGATGATTAATCACTGATAGGTAGTACCGGAGTCACCTAGTGCAG”, the binding signal was 56900 fluorescence intensity (a.u.).

Turning to “TCGGTCTGCAAACAAATTGATTGATTTGTTTTCCTTTTGCCGGAGTCACCTAGTGCAG”, the binding signal is 47100 fluorescence intensity (a.u.).

For the sequence “AAAGTAGTTAATTACTGCTAATTACATGGATTAGTTGGGTCGGAGTCACCTAGTGCAG”, the binding signal was 33500 fluorescence intensity (a.u.). In the case of “AAAGTTTGGATTTTGATTGAAATTGAAGATGATGTGACTGCGGAGTCACCTAGTGCAG”, the binding signal was 26700 fluorescence intensity (a.u.). To “TTATGATTTTCATATAAATCAAATGGGACTTTAATTAATCCGGAGTCACCTAGTGCAG” belongs 11500 fluorescence intensity (a.u.); to “ATATAATTATAATTTATTTTATTGTGACTTGATTTATCATCGGAGTCACCTAGTGCAG”, 36400 fluorescence intensity (a.u.). The result for “AATGATGGAGGATAATTTATATGCTAAATTATAAACTTGTCGGAGTCACCTAGTGCAG” reads 57700 fluorescence intensity (a.u.). The result for “CAAGATTGGGCGAGGGAGGGAGGAGTCCAGATCCTGCCTCCGGAGTCACCTAGTGCAG” reads 3250 fluorescence intensity (a.u.).

Take “GGGTGATATAAATTAGGAGGTGATAATAATTATTTCTTGGCGGAGTCACCTAGTGCAG”: the binding signal is 26700 fluorescence intensity (a.u.). To “CACCATGATTGATTGCTCCATGCACACACATTGAGACACGCGGAGTCACCTAGTGCAG” belongs 59700 fluorescence intensity (a.u.); to “TTATTAGATGATGATTATTTTGAGAAGGTTTCTTAGGATGCGGAGTCACCTAGTGCAG”, 12900 fluorescence intensity (a.u.); to “TACCTTAATTTATTGATTGCACTCTTGTTCTCACACGGTTCGGAGTCACCTAGTGCAG”, 53200 fluorescence intensity (a.u.).

(Values after PMC7819943, “Rice protein-binding microarrays: a tool to detect cis-acting elements near promoter regions in rice”.)
